Test results: PubChem BioAssay (NCI)
About 79,000 compounds went through this panel and 15% of them were active in at least one assay; those are over-represented in the sample as a whole. Active and inactive are the calls of the source. No stated cut-off is given here; in the data, active means growth inhibition above about 70%; inactive means the rest.

How the values were obtained:
[1] = NCI Yeast Anticancer Drug Screen. Data for the rad52 strain (AID 147);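 further: 0% = growth of vehicle-treated control cultures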; conditions: S. cerevisiae rad52 mutant growth inhibition, active compounds read high
Summary of the method: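 Yeast strain carrying a DNA damage repair alteration was exposed to test compounds. Growth inhibition was measured relative to vehicle-treated controls.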

[2] = NCI Yeast Anticancer Drug Screen. Data for the wt1 strain (AID 149);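 further: 0% = growth of vehicle-treated wt1 cultures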; conditions: S. cerevisiae wt1 strain (SPY 50644) growth inhibition, active compounds read high
Summary of the method: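 Growth inhibition read against vehicle controls after compound exposure of the wt1 yeast strain.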

[3] = NCI Yeast Anticancer Drug Screen. Data for the mgt1 strain (AID 153); conditions: S. cerevisiae mgt1 mutant growth inhibition, active compounds read high
Summary of the method: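 Yeast mgt1 strain (DNA repair/cell-cycle alteration panel) exposed to compounds; growth inhibition measured relative to vehicle-treated controls.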

[4] = NCI Yeast Anticancer Drug Screen. Data for the rad50 strain (AID 155);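 further: 0% = growth of vehicle-only cultures of the same strain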; conditions: S. cerevisiae rad50 strain growth inhibition, active compounds read high
Summary of the method: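 Readout: growth inhibition relative to vehicle-treated cultures. Compound exposure was carried out in a genetically defined yeast strain deficient in DNA damage repair.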

[5] = NCI Yeast Anticancer Drug Screen. Data for the mec2-1 strain (AID 157); conditions: S. cerevisiae mec2-1 strain, active compounds read high
Summary of the method: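 mec2-1 yeast strain, carrying an alteration in DNA damage repair or cell cycle control, was exposed to compounds; growth inhibition was measured relative to vehicle-treated controls.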

[6] = NCI Yeast Anticancer Drug Screen. Data for the rad14 strain (AID 159);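 further: 0% = growth of vehicle-treated control cultures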; conditions: S. cerevisiae rad14 strain growth inhibition, active compounds read high
Summary of the method: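 Growth inhibition vs vehicle controls; genetically altered yeast strain (DNA damage repair defect) treated with test compounds.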

[7] = NCI Yeast Anticancer Drug Screen. Data for the sgs1 mgt1 strain (AID 161);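 further: 0% = growth of cultures given vehicle only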; conditions: S. cerevisiae sgs1 mgt1 strain, active compounds read high
Summary of the method: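 Yeast cells carrying a defined DNA-repair defect were exposed to test compounds. Growth inhibition was measured relative to vehicle-treated controls.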

[8] = NCI Yeast Anticancer Drug Screen. Data for the CLN2oe strain (AID 163);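 further: 0% = growth of vehicle-only control cultures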; conditions: S. cerevisiae CLN2oe strain, active compounds read high
Summary of the method: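 Yeast cells carrying a defined cell-cycle control alteration were exposed to test compounds. Growth inhibition was scored against vehicle-treated control cultures.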

[9] = NCI Yeast Anticancer Drug Screen. Data for the cln2 rad14 strain (AID 165);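 further: 0% = growth equal to vehicle treated cultures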; conditions: S. cerevisiae cln2 rad14 strain, active compounds read high
Summary of the method: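 Yeast carrying cln2 and rad14 alterations (cell cycle control and DNA damage repair) were exposed to compounds. Growth inhibition was measured against vehicle-treated controls.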

[10] = NCI Yeast Anticancer Drug Screen. Data for the bub3 strain (AID 167); conditions: S. cerevisiae bub3 mutant strain, active compounds read high
Summary of the method: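 Readout: yeast growth inhibition, expressed relative to vehicle-only wells. The test organism is a mutant strain from a panel with lesions in DNA repair or checkpoint genes.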

[11] = NCI Yeast Anticancer Drug Screen. Data for the wt2 strain (AID 169);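 further: 0% = growth of vehicle-treated yeast cultures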; conditions: S. cerevisiae wt2 strain growth inhibition, active compounds read high
Summary of the method: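 Yeast cells were exposed to test compounds, and growth inhibition was measured relative to vehicle-treated controls.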

[12] = NCI Yeast Anticancer Drug Screen. Data for the mlh1 strain (AID 171);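 further: 0% = growth of vehicle-treated control cultures of the same strain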; conditions: S. cerevisiae mlh1 strain growth inhibition, active compounds read high
Summary of the method: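 Yeast carrying a defined genetic alteration in DNA damage repair or cell cycle control were exposed to test compounds. Growth inhibition was measured relative to vehicle-treated controls.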

[13] = NCI Yeast Anticancer Drug Screen. Data for the sgs1 strain (AID 173);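 further: 0% = growth of vehicle-only control cultures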; conditions: S. cerevisiae sgs1 mutant, active compounds read high
Summary of the method: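 Yeast mutant strains carrying defined defects in DNA damage repair or cell cycle control were exposed to test compounds. Growth inhibition was scored against vehicle-treated controls.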

[14] = NCI Yeast Anticancer Drug Screen. Data for the mlh1 rad18 strain (AID 175); conditions: S. cerevisiae mlh1 rad18 strain growth inhibition, active compounds read high
Summary of the method: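 Growth inhibition of the yeast strain was measured after compound exposure and expressed relative to vehicle-treated controls. The strain carries defined defects in DNA damage repair.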

[15] = NCI Yeast Anticancer Drug Screen. Data for the rad18 strain (AID 177); conditions: S. cerevisiae rad18 mutant growth inhibition, active compounds read high
Summary of the method: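 Yeast carrying a defined DNA damage repair alteration were exposed to compounds. Growth inhibition was expressed relative to vehicle-treated controls.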

[16] = at 5.0 µM (retest, dose inferred, filed as 0.5)
[17] = at 50.0 µM (retest, dose inferred, filed as 5.0)

Measured: growth inhibition

CCOC(=O)c1[nH]cc(C)c1-c1cccn1-c1ccc(Cl)cc1[N+](=O)[O-]
inactive: [1]; at 1.2 µM 13% | [1]; at 3.7 µM 19% | [1]; at 11.0 µM 27% | [1]; at 33.0 µM 25% | [2]; at 1.2 µM 16% | [2]; at 3.7 µM 6% | [2]; at 11.0 µM 16% | [2]; at 33.0 µM 12% | [3]; at 1.2 µM 3% | [3]; at 3.7 µM 17% | [3]; at 11.0 µM 20% | [3]; at 33.0 µM 48% | [4]; at 1.2 µM 1% | [4]; at 3.7 µM 8% | [4]; [16] 13% | [4]; at 11.0 µM 14% | [4]; at 33.0 µM 19% | [4]; [17] 43% | [4]; at 50.0 µM 32.5% | [5]; at 1.2 µM 4% | [5]; at 3.7 µM 15% | [5]; [16] 3% | [5]; at 11.0 µM -7% | [5]; at 33.0 µM 14% | [5]; [17] 48% | [5]; at 50.0 µM 46.1% | [6]; at 1.2 µM 21% | [6]; at 3.7 µM 15% | [6]; at 11.0 µM 16% | [6]; at 33.0 µM 31% | [7]; [16] 8% | [7]; at 50.0 µM 64.1% | [8]; at 1.2 µM -7% | [8]; at 3.7 µM -16% | [8]; at 11.0 µM -4% | [8]; at 33.0 µM -5% | [9]; [16] 11% | [9]; [17] 67% | [9]; at 50.0 µM 21.3% | [10]; at 1.2 µM 15% | [10]; at 3.7 µM 13% | [10]; [16] 9% | [10]; at 11.0 µM 12% | [10]; at 33.0 µM 32% | [10]; [17] 68% | [10]; at 50.0 µM 28.8% | [11]; at 1.2 µM -20% | [11]; at 3.7 µM -23% | [11]; at 11.0 µM -17% | [12]; at 1.2 µM 17% | [12]; at 3.7 µM 22% | [12]; at 11.0 µM 27% | [12]; at 33.0 µM 55% | [13]; at 1.2 µM 17% | [13]; at 3.7 µM 22% | [13]; at 11.0 µM 21% | [13]; at 33.0 µM 49% | [14]; [16] 11% | [14]; [17] 65% | [14]; at 50.0 µM 39.7% | [15]; at 1.2 µM 23% | [15]; at 3.7 µM 6% | [15]; at 11.0 µM 7% | [15]; at 33.0 µM 25%
active: [1]; at 100.0 µM 89% | [2]; at 100.0 µM 80% | [3]; at 100.0 µM 96% | [4]; at 100.0 µM 90% | [5]; at 100.0 µM 85% | [6]; at 100.0 µM 90% | [7]; [17] 87% | [8]; at 100.0 µM 92% | [10]; at 100.0 µM 91% | [11]; at 33.0 µM 84% | [11]; at 100.0 µM 93% | [12]; at 100.0 µM 96% | [13]; at 100.0 µM 95% | [15]; at 100.0 µM 89%

NC1CCCCC1N.Nc1c(N=Nc2ccc(-c3ccc(N=Nc4cc(S(=O)(=O)[O-])c5ccccc5c4N)cc3)cc2)cc(S(=O)(=O)[O-])c2ccccc12.[OH3+].[OH3+].[Pt+4]
active: [1]; at 33.0 µM 80% | [2]; at 100.0 µM 92% | [3]; at 11.0 µM 90% | [3]; at 33.0 µM 94% | [3]; at 100.0 µM 84% | [4]; at 33.0 µM 89% | [4]; [17] 83% | [4]; at 50.0 µM 86.7% | [4]; at 100.0 µM 70% | [5]; [16] 88% | [5]; at 33.0 µM 92% | [5]; [17] 84% | [5]; at 50.0 µM 80.9% | [5]; at 100.0 µM 77% | [6]; at 11.0 µM 85% | [6]; at 33.0 µM 94% | [6]; at 100.0 µM 81% | [7]; [17] 89% | [7]; at 50.0 µM 84.9% | [9]; [17] 78% | [10]; [16] 91% | [10]; at 33.0 µM 90% | [10]; [17] 83% | [10]; at 50.0 µM 82.5% | [11]; at 11.0 µM 86% | [11]; at 33.0 µM 90% | [11]; at 100.0 µM 70% | [12]; at 11.0 µM 81% | [12]; at 33.0 µM 90% | [14]; [16] 77% | [14]; [17] 78% | [14]; at 50.0 µM 85.2% | [15]; at 33.0 µM 88% | [15]; at 100.0 µM 71%
inactive: [1]; at 1.2 µM 0% | [1]; at 3.7 µM 4% | [1]; at 11.0 µM 47% | [1]; at 100.0 µM 65% | [2]; at 1.2 µM 1% | [2]; at 3.7 µM -43% | [2]; at 11.0 µM 26% | [2]; at 33.0 µM 35% | [3]; at 1.2 µM 1% | [3]; at 3.7 µM 12% | [4]; at 1.2 µM 2% | [4]; at 3.7 µM 1% | [4]; [16] 1% | [4]; at 11.0 µM 28% | [5]; at 1.2 µM 0% | [5]; at 3.7 µM 9% | [5]; at 11.0 µM 66% | [6]; at 1.2 µM 2% | [6]; at 3.7 µM 13% | [7]; [16] 38% | [9]; [16] 66% | [9]; at 50.0 µM 69.8% | [10]; at 1.2 µM -1% | [10]; at 3.7 µM -1% | [10]; at 11.0 µM 54% | [10]; at 100.0 µM 68% | [11]; at 1.2 µM -1% | [11]; at 3.7 µM 10% | [12]; at 1.2 µM -1% | [12]; at 3.7 µM 7% | [12]; at 100.0 µM 65% | [15]; at 1.2 µM 1% | [15]; at 3.7 µM -2% | [15]; at 11.0 µM 25%
